In PubChem BioAssay (Tox21):
Values without a mark were called inactive. Inconclusive results are not listed. A call without a number means that no potency is given here. Calls of active or inactive are those of the source. Unless noted, the call rests on the fitted dose curve; in most records, active means well fitted curve in the direction sought with a large enough effect in the repeat runs; inconclusive means weak or mixed curves; inactive means no such curve, though single readings can be large; an effect the other way counts as inactive or inconclusive.

Experiments:
[1] = qHTS assay for small molecule agonists of the p53 signaling pathway (AID 651631; calls by dose curve; further: nearly all actives have a fitted effect of over 15% in size; further: potency means the concentration at half of the fitted maximal effect)
Procedure, shortened: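 Stably transfected HCT-116 cells (beta-lactamase behind p53 response elements) get compounds after a 5 h settling period; 16 h later at 37 °C, FRET substrate is loaded and fluorescence read after 2 h.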

[2] = qHTS assay for small molecules that induce genotoxicity in human embryonic kidney cells expressing luciferase-tagged ATAD5 (AID 651632); further: nearly all actives have a fitted effect of over 15% in size
Procedure, shortened: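 Quantitative HTS in HEK293T expressing luciferase-tagged ATAD5, whose levels rise upon DNA damage. Exposure ran 16 hr at 37C and 5% CO2, with luminescence read 30 min after Amplite addition at room temperature.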

[3] = qHTS assay for small molecules that induce genotoxicity in human embryonic kidney cells expressing luciferase-tagged ATAD5 - cell viability (AID 651634; calls by dose curve; further: nearly all actives have a fitted effect of over 25% in size; further: potency means the concentration at half of the fitted maximal effect)
Procedure, shortened: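 After 15.5 hr incubation with compound at 37C, 5% CO2, HEK293T ATAD5-luciferase cells received CellTiter-Fluor reagent; fluorescence intensity was quantified following 30 min at 37C.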

[4] = qHTS assay for small molecule disruptors of the mitochondrial membrane potential - cell viability (AID 720634; calls by dose curve;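 further: human HepG2 liver cancer cells; nearly all actives have a fitted effect of over 20% in size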)
Procedure, shortened: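 ATP-based luminescent viability readout (CellTiter-Glo, 30 min, room temperature) in HepG2 cells multiplexed with the m-MPI membrane potential dye; compound exposure lasted 1 hr at 37 C.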

[5] = qHTS assay for small molecule disruptors of the mitochondrial membrane potential (AID 720635)
Procedure, shortened: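 HepG2 cells exposed to compound 1 hr at 37C, then Mito-MPS dye 30 min. Ratio read of aggregate (540/590 nm) versus monomer (490/535 nm) fluorescence.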

[6] = qHTS assay to test for compound auto fluorescence at 590 nm (red) in HepG2 cells (AID 720674)
Procedure, shortened: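 Seeding: 2,000 HepG2 cells/well, MEM/10% FBS, overnight 37 C. Dosing: compound vs DMSO. Incubation: 1 hr, 37 C, 5% CO2. Read: fluorescence 540 ex/590 em, Rose Bengal sodium as red reference.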

[7] = qHTS assay to test for compound auto fluorescence at 535 nm (green) in HepG2 cells (AID 720675)
[8] = qHTS assay to test for compound auto fluorescence at 460 nm (blue) in HEK293 cells (AID 720678)
Procedure, shortened: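 Cells were seeded and left to adhere for 4-5 hr at 37C. Compounds were then pin-transferred. After an overnight incubation at 37C under 5% CO2, intrinsic fluorescence at 405/460 nm was measured and referenced to triamterene.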

[9] = qHTS assay to test for compound auto fluorescence at 590 nm (red) in HEK293 cells (AID 720679)
Procedure, shortened: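 Each well held 2,000 HEK293 cells in medium containing 10% dialyzed FBS. Following 4-5 hr attachment at 37C, 23 nL test compound or DMSO was added; plates sat overnight, and red fluorescence (540/590nm) was recorded.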

[10] = qHTS assay to test for compound auto fluorescence at 535 nm (green) in HEK293 cells (AID 720680)
[11] = qHTS assay to test for compound auto fluorescence at 460 nm (blue) in HEK293 cell free culture (AID 720681)
Procedure, shortened: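 Compounds were added to cell-free DMEM with 10% FBS and fluorescence read directly. The blue channel used 405 nm excitation and 460 nm emission, with triamterene as the reference fluorophore.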

[12] = qHTS assay to test for compound auto fluorescence at 535 nm (green) in HEK293 cell free culture (AID 720682)
Procedure, shortened: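 Using fluorescein as calibrant, autofluorescence was quantified at 485/535 nm in cell-free DMEM containing 10% FBS after pintool addition of compound or vehicle.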

[13] = qHTS assay to test for compound auto fluorescence at 590 nm (red) in HEK293 cell free culture (AID 720683)
Procedure, shortened: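 Cell-free wells of DMEM with 10% FBS received compound, and intrinsic fluorescence was read at excitation/emission 540/590 nm. Values expressed as equivalence to Rose Bengal sodium.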

[14] = qHTS assay to test for compound auto fluorescence at 590 nm (red) in HepG2 cell free culture (AID 720684)
Procedure, shortened: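 Auto fluorescence equivalency versus Rose Bengal sodium, red channel Ex/Em 540/590 nm; compounds in cell-free MEM/10% FBS; DMSO vehicle control.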

[15] = qHTS assay to test for compound auto fluorescence at 460 nm (blue) in HepG2 cell free culture (AID 720685)
Procedure, shortened: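 Cell-free plates of MEM plus 10% FBS received 23 nL compound or DMSO vehicle; blue-channel (405/460 nm) intensity scored against triamterene as reference fluorophore.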

[16] = qHTS assay to test for compound auto fluorescence at 535 nm (green) in HepG2 cell free culture (AID 720686)
[17] = qHTS assay to test for compound auto fluorescence at 460 nm (blue) in HepG2 cells (AID 720687)
Procedure, shortened: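 HepG2 cells in MEM with 10% FBS, attached overnight at 37 C, were exposed to compound or DMSO for 1 hr at 37 C, 5% CO2. Blue fluorescence was read at 405/460 nm, with triamterene as reference fluorophore.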

[18] = target: Glucocorticoid receptor (Homo sapiens) (UniProt P04150); assay: qHTS assay to identify small molecule agonists of the glucocorticoid receptor (GR) signaling pathway (AID 720691; active means well fitted activation curve with a large enough effect in the signal ratio in the repeat runs, not every such curve was filed as active; the % refers to the signal ratio); details: GR-bla HeLa, beta-lactamase reporter ratio, 18 h; activation: at 62.4 µM (top of the series) unless noted
Glucocorticoid receptor (Homo sapiens), sequence (P04150 whole entry, looked up): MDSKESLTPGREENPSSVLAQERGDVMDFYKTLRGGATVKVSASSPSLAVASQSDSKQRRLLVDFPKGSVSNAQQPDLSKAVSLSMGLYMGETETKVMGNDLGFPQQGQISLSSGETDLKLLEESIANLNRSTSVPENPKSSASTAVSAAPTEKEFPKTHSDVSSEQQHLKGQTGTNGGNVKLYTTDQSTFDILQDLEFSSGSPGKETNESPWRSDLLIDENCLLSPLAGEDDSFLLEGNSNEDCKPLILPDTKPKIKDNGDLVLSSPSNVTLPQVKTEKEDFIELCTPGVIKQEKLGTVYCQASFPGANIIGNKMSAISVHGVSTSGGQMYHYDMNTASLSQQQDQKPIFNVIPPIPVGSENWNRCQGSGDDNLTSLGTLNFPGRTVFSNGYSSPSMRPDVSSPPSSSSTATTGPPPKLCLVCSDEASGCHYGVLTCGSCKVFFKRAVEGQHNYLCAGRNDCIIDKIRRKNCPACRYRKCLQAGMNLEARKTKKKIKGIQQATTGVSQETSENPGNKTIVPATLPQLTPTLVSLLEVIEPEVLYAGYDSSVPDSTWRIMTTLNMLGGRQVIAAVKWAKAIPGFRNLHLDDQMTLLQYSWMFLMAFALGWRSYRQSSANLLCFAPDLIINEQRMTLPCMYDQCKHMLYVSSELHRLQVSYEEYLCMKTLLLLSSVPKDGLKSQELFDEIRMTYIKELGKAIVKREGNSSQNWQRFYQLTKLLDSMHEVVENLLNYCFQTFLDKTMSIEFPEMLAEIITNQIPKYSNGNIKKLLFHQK
Procedure, shortened: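 Cells: GR-bla HeLa, endogenous GR with stably integrated GRE-beta-lactamase reporter. Treatment 18 h, 37 C, compounds delivered in DMSO. Detection via LiveBLAzer B/G FRET substrate, 2 h RT, fluorescence intensity.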

[19] = target: Glucocorticoid receptor (Homo sapiens) (UniProt P04150); assay: qHTS assay to identify small molecule antagonists of the glucocorticoid receptor (GR) signaling pathway (AID 720692; active means well fitted inhibition curve with a large enough effect in the signal ratio in the repeat runs, not every such curve was filed as active; the % refers to the signal ratio)
Procedure, shortened: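 Quantitative HTS in antagonist format: HeLa cells expressing endogenous GR and a stably integrated GRE-bla reporter, stimulated with 5 nM dexamethasone (final) alongside test compounds for 18 h.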

[20] = qHTS assay for small molecule agonists of the p53 signaling pathway - cell viability (AID 651633; calls by dose curve;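 further: p53RE-bla HCT reporter cells with a stable beta-lactamase p53 reporter; nearly all actives have a fitted effect of over 30% in size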)
Procedure, shortened: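 p53RE-bla cells were treated with compound for 16 hours at 37 C. Cytotoxicity was then measured as CellTiter-Glo luminescence after 30 min at room temperature.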

| Compound | Potency [1] | Potency [2] | Potency [3] | Potency [4] | Potency [5] | Potency [6] | Potency [7] | outcome [8] | Potency [9] | outcome [10] | outcome [11] | outcome [12] | Potency [13] | Potency [14] | outcome [15] | Potency [16] | outcome [17] | Potency [18] | Potency [19] | Potency [20] |
| --- | --- | --- | --- | --- | --- | --- | --- | --- | --- | --- | --- | --- | --- | --- | --- | --- | --- | --- | --- | --- |
| OCCNCc1ccccc1 | inactive | inactive | inactive | inactive | inactive | inactive | inactive | inactive | inactive | inactive | inactive | inactive | inactive | inactive | inactive | inactive | inactive | inactive | inactive |  |
| CCN(CC)CCNC(=O)c1cc(Br)c(N)cc1OC | inactive | inactive | inactive | inactive | inactive | inactive | inactive | inactive | inactive | inactive | inactive | inactive | inactive | inactive | inactive | inactive | inactive |  |  |  |
| CCNc1cc(O)ccc1C | inactive | inactive | inactive | inactive |  | inactive | inactive | inactive | inactive | inactive | inactive | inactive | inactive | inactive | inactive | inactive | inactive |  |  |  |
| Cc1cc(C(=O)O)ccc1[N+](=O)[O-] | inactive | inactive | inactive | inactive |  | inactive | inactive | inactive |  | inactive | inactive | inactive | inactive | inactive | inactive | inactive | inactive | inactive |  |  |
| CCOC(=O)c1cccnc1 | inactive | inactive |  | inactive |  | inactive | inactive | inactive | inactive | inactive | inactive |  |  | inactive | inactive | inactive | inactive |  | inactive | inactive |
| COc1ccc(S(=O)(=O)N2C(=O)[C@@](c3ccccc3OC)(N3C[C@H](O)C[C@H]3C(=O)N(C)C)c3cc(Cl)ccc32)c(OC)c1 | inactive | inactive |  | inactive | inactive | inactive | inactive | inactive | inactive | inactive | inactive |  | inactive | inactive | inactive | inactive | inactive |  |  | inactive |
| O=C(OCCc1ccccc1)c1ccccc1 | inactive |  | inactive | inactive | inactive |  | inactive | inactive | inactive | inactive | inactive |  |  | inactive | inactive | inactive | inactive | inactive |  | inactive |
| CCN(CC)CCNc1ccc(CNC=O)c2sc3ccc(OC)cc3c(=O)c12 | 6.86 µM (active) |  | 4.86 µM (active) | inactive |  | inactive | inactive | inactive | inactive | inactive | inactive | inactive |  | inactive | inactive | inactive |  |  |  | inactive |
| CCOC(=O)Cc1cccc2ccccc12 | inactive | inactive | inactive | inactive |  | inactive | inactive | inactive |  | inactive | inactive | inactive |  | inactive | inactive | inactive | inactive | inactive | inactive |  |
| OC[C@H]1O[C@@H](OCCc2ccc(O)cc2)[C@H](O)[C@@H](O)[C@@H]1O | inactive | inactive | inactive | inactive | inactive | inactive | inactive | inactive | inactive | inactive | inactive |  |  | inactive | inactive | inactive | inactive |  |  |  |
| c1ccc(C(O[C@H]2CCCN(CCc3ccc4c(c3)OCO4)C2)c2ccccc2)cc1 | inactive | inactive | inactive | inactive |  |  | inactive | inactive | inactive | inactive | inactive | inactive |  | inactive | inactive | inactive | inactive | inactive |  |  |
| Cc1ccccc1S(=O)(=O)O | inactive |  | inactive | inactive |  | inactive | inactive | inactive | inactive |  | inactive | inactive | inactive | inactive | inactive | inactive | inactive |  |  | inactive |
| O=C(O)c1ccco1 | inactive |  | inactive | inactive |  | inactive | inactive | inactive | inactive | inactive | inactive | inactive | inactive | inactive | inactive | inactive | inactive |  |  | inactive |
| CC(=O)OC[C@H]1O[C@@H](n2ncc(=O)[nH]c2=O)[C@H](OC(C)=O)[C@@H]1OC(C)=O | 1.88 µM (active) | inactive | inactive | inactive |  | inactive | inactive | inactive | inactive |  | inactive | inactive | inactive | inactive | inactive | inactive | inactive |  |  |  |
| CC1=CC=C(C(C)C)CC1 | inactive | inactive | inactive |  |  |  | inactive | inactive | inactive |  | inactive | inactive |  | inactive | inactive | inactive | inactive |  |  | inactive |
| O=[N+]([O-])c1cccc(S(=O)(=O)O)c1 | inactive | inactive | inactive |  |  | inactive | inactive | inactive | inactive | inactive | inactive | inactive | inactive | inactive | inactive | inactive | inactive | inactive | inactive | inactive |
